# Compound activity deposited in PubChem BioAssay by several laboratories.
# Only some compounds are listed: those with a hit (about 0.97% of all), similar ones and a draw of the others.
# TLR4-MyD88 BLA – blocks binding of human TLR4 to MyD88; O00206+Q99836; inhibition, % at 8.4 µM; HeLa CL3-4 TLR4/MyD88 BLA complementation, FRET ratio; 0.18% of 200,000 active; in the data active = inhibition above about 25%;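 also: 0% = vehicle and 100% = reference inhibitor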
# NTR1 ag – NTR1 (human) agonism; activation, % at 20 µM; P30989; 0.17% of 330,000 active; NTR1-U2OS beta-arrestin-GFP spot imaging, agonist mode;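 active = activation at or above 40% of the spot to cytoplasm intensity ratio, with at least 20 cells analyzed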;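 also: 0% = DMSO without peptide and 100% = 100 nM NTR1 peptide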
# NOD2-RIPK2 inh – NOD2-RIPK2 protein interaction inhibition. AID 624267. 0.38% of 360,000 active. inhibition, % at 4.98 µM. CHO BLA complementation NOD2-RIPK2, CCF4 ratio. O43353; in the data active = inhibition above about 21%;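 also: 0% = vehicle only and 100% = reference blocker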
# Bfl-1 A1 inh – inhibitors of the anti-apoptotic protein A1, read as caspase activation; MEF A1-2A-BIM cells, Caspase-Glo 3/7 luminescence, 3 h; percent of clofoctol response, vehicle zero; caspase activation, % (test concentration not listed); 0.066% of 330,000 active;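 active = over half of replicate activation scores above 10%, or exactly half above 10 with the replicate mean above 10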
# TLR9-MyD88 block – TLR9-MyD88 interaction inhibition; CHO BLA complementation TLR9-MyD88, CCF4 FRET ratio; inhibition, % at 4.98 µM; 0.21% of 340,000 active; AID 504734;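 active = inhibition above the mean over all tested compounds plus 3 SD, cut at about 21% in these data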;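 also: 0% = DMSO only wells and 100% = clavulanate BLA inhibitor control wells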
# B2AR ag – human beta-2 adrenergic receptor agonism by FAP | P07550 | Am2.2-beta2AR cells, FAP receptor internalization, flow cytometry | response, % (test concentration not listed) | 0.43% of 340,000 active;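 active = response above a set limit, near 3 SD of response in nonfluorescent compounds, cut at about 42% in these data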
# Beta2AR ag CP1 – human beta-2 adrenergic receptor agonism, cherry pick; Am2.2-beta2AR cells, FAP surface receptor, flow cytometry; stronger effect = lower value; shares compounds with B2AR ag; percent response (surface receptor), % at 10 µM; 25% of 1,100 active;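 active = surface receptor percent response at or below 58%, roughly 3 SD from nonfluorescent compounds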
# B2AR FAP counter – flagged in Am2.2 fluorescence counterscreen for beta-2AR agonists | calls only at 10 µM | AID 588765 | shares compounds with B2AR ag | Am2.2 cells, FAP fluorogen flow cytometry; stronger effect = lower value | 1,100 tested, under 10 active;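 active = percent response below a set limit in fluorescence channel 1 and below 50% in channel 8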
# Active calls of the source: *; i = inactive; · = no result given.
SMILES,TLR4-MyD88 BLA,NTR1 ag,NOD2-RIPK2 inh,Bfl-1 A1 inh,TLR9-MyD88 block,B2AR ag,Beta2AR ag CP1,B2AR FAP counter
CC(C)CN(C(=O)c1ccc2c(c1)OCCO2)c1c(N)n(Cc2ccccc2)c(=O)[nH]c1=O,·,0,-8,0,-5,66*,107,i
COc1ccccc1CNCC(O)Cn1c2ccccc2c2ccccc21 (stereo not given),2,5,-4,1,-1,55*,111,i
Cc1ccc2c(c1)C1CN(C)CCC1N2C(=O)c1ccccc1NS(=O)(=O)c1cccc(C(F)(F)F)c1 (stereo not given),-17,-1,-11,0,14,67*,104,i
CC(CCc1ccccc1)NC(=O)c1ccccc1C(=O)O (stereo not given),·,1,-7,0,-10,9,·,·
COc1ccc([C@H]2/C=C\CN(Cc3ccc(N(C)C)cc3)[C@@H](C)C(=O)N2Cc2ccc(F)cc2)cc1,·,3,-4,1,-1,113*,29*,i
Cn1nc(-c2ccc(C(=O)NCCO)cc2)c2ccccc2c1=O,·,1,8,0,1,-5,111,i
O=S(=O)(c1ccc2ccccc2c1)N(CC(O)CN1CCOCC1)c1ccccc1 (stereo not given),8,0,-7,0,3,-12,·,·
COc1ccc(OC)c(NC(=O)CSc2nc(=O)n(CCN3CCOCC3)c3c2CCC3)c1,·,1,10,-1,6,-2,·,·
O=C(Nc1ccc(-c2cccc(F)c2)cc1)C1CCCN(Cc2ccccn2)C1 (stereo not given),·,4,-5,0,-5,0,110,i
O=C(OCc1c(F)cccc1Cl)c1cnc2ccccc2n1,·,1,6,0,7,46*,108,i
Cc1ccc(-c2nc3ncccc3o2)cc1NC(=O)c1ccc([N+](=O)[O-])o1,·,15,-1,0,-6,11,·,·
CN1CCN(CCc2nc3cc(NC(=O)COc4ccc(Cl)cc4)ccc3n2C)CC1,·,0,-3,-1,-16,47*,97,i
Cc1ccc(S(=O)(=O)N(C)CC(=O)N2CCN(c3ccccn3)CC2)cc1,3,0,-4,0,14,99*,16*,i
CC(C)(C)C(=O)CC1(O)C(=O)N(Cc2ccc(Cl)cc2)c2ccccc21 (stereo not given),0,0,1,0,-12,54*,110,i
COc1ccc(CN2C(=O)c3cccc4cccc(c34)C2=O)cc1,·,3,-9,0,3,2,·,·
COc1ccc(C(CCNCc2ccc(N(C)C)cc2)c2ccccc2OC)cc1 (stereo not given),·,3,-3,3,6,32,100,i
O=c1[nH]c2ccc(NC(=S)NCCc3ccccc3)cc2[nH]1,·,2,1,1,-1,-6,·,·
O=C(NCCc1cnn(-c2ccccc2)c1)c1cc(COc2c(F)cccc2F)on1,-4,2,-7,0,2,-8,·,·
COC(=O)C1CCN(C2CN(C3CCCCC3)S(=O)(=O)C2)CC1 (stereo not given),·,·,-8,·,·,·,·,·
COc1ccc(CCn2c(=O)[nH]c3cc(C(=O)NCCN4CCOCC4)ccc3c2=O)cc1OC,12,-4,-13,0,-3,69*,·,i
COc1ccc(OCC(=O)Nc2ccc(NC(=O)c3cccs3)cc2)cc1,·,-2,-3,0,-8,54*,74,i
CC(C)NC(=O)N(Cc1ccc(Cl)cc1)Cc1cccs1,·,-1,-5,0,-6,8,·,·
CC(C)(C)C1=CC(=Nc2ccccc2N)C=C(C(C)(C)C)C1=O,-6,-1,-7,0,-25,3,·,·
COc1ccc(NC(=O)c2cc(-c3ccncc3)nc3ccc(Br)cc23)cc1OC,·,4,6,1,0,97*,90,i
COc1ccc(C)cc1N1C(=N)/C(=C2/Nc3ccccc3S2)C(c2ccccc2)C1=O (stereo not given),-7,·,-1,1,5,45*,85,i
SMILES,TLR4-MyD88 BLA,NTR1 ag,NOD2-RIPK2 inh,Bfl-1 A1 inh,TLR9-MyD88 block,B2AR ag,Beta2AR ag CP1,B2AR FAP counter
Cn1c(-c2ccc(F)cc2)cnc1SCC(=O)Nc1ccccc1N1CCOCC1,-8,0,3,-2,-3,4,·,·
COc1cc2nc(N3CCNCC3)nc(N)c2cc1OC,12,7,-8,0,-5,61*,51*,i
Cc1ccc(OCC(=O)Nc2ccc3c(c2)nc(CCN2CCN(C)CC2)n3C)cc1,·,0,2,0,1,1,94,i
Cc1ccc(-c2nnc(SCc3nc4ccccc4[nH]3)n2Cc2ccco2)cc1,3,1,-6,-1,4,-32,106,i
Cc1n[nH]c(=S)c2nn(-c3ccccc3F)c(C)c12,0,·,-14,·,-3,2,·,·
COc1ccc(C(CCNCc2ccccc2)c2ccc(F)cc2)cc1 (stereo not given),14,4,4,0,-5,16,85,i
COc1ccc(NC(=O)c2cc(OC)c(OC)c(OC)c2Br)cc1OC,0,-1,-3,1,1,-4,·,·
NC(=O)N/N=C/c1ccc(-c2ccc([N+](=O)[O-])cc2)o1,·,3,9,0,-1,1,·,·
O=C(Nc1cccc(Oc2c(F)c(F)c(F)c(F)c2F)c1)N1C[C@@H]2C[C@@H](C1)c1cccc(=O)n1C2,14,0,-3,0,-6,-2,·,·
COc1ccc(C(CCNCc2ccc(F)cc2)c2ccc(F)cc2)cc1 (stereo not given),10,18,-11,1,1,42,104,i
Nc1nonc1C(=O)NCCNS(=O)(=O)c1ccc(F)cc1,-1,1,-2,1,1,65*,69,i
Cc1ccc(NC(=S)NNC(C)(C)C)cc1,·,1,-6,1,-2,1,103,i
CCOC(=O)Cn1c(CN2CCc3ccccc3C2)nc2c1c(=O)n(C)c(=O)n2C,3,9,-4,0,4,-3,·,·
O=C(Nc1cnn(Cc2c(Cl)cccc2Cl)c1)C(c1ccccc1)c1ccccc1,9,0,3,1,-7,43*,93,i
Cc1occc1C(=O)NNC(=S)Nc1cccc([N+](=O)[O-])c1,1,1,-2,0,6,-14,·,·
O=C(Cn1cc2c(n1)CCCC2)NCc1ccccn1,6,-3,-13,0,5,100*,105,i
COc1ccc(N2CC(C(=O)Nc3ccc(S(=O)(=O)Nc4nccs4)cc3)CC2=O)cc1 (stereo not given),3,-1,-11,-1,2,2,·,·
Cc1cc(S(=O)(=O)N2CCCC2)ccc1OCC(=O)Nc1ccccc1,·,-2,-11,-1,3,7,104,i
